27 compounds from PubChem BioAssay (EPA / NIEHS) can be followed below.

Assay [1] concerns the target rat Thyrotropin Releasing Hormone Receptor (TRH), Trhr (gene 25570) (UniProt Q01717). Briefly: NVS_GPCR_rTRH: NovaScreen (NVS) G Protein-Coupled Receptor Assay for rat Thyrotropin Releasing Hormone Receptor (TRH) (AID 2283329).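 Further: hit means lower bound tracer signal versus DMSO baseline.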 The essentials: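 Cell-free radioligand binding on rat forebrain membranes; bound tracer measured by filter-based scintillation counting 4 hours after dosing. Loss of signal versus DMSO baseline indicates displacement; primary screen at 25 uM in duplicate, actives then run in concentration series.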

The target of assay [2] is human Peripheral-type Benzodiazepine Receptor (PBR), TSPO (gene 706) (UniProt P30536). As to the kind of experiment: NVS_MP_hPBR: NovaScreen (NVS) Membrane Protein Assay for human Peripheral-type Benzodiazepine Receptor (PBR) (AID 2283331).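 Further: hits reduce radioligand binding relative to DMSO baseline.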 The essentials:
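Human colonic cell membranes were incubated with test chemical for 1 hour; radioligand binding was measured by filter-based scintillation counting. Primary screen ran in duplicate at 25 uM, with actives followed in concentration series; loss of signal versus DMSO baseline.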

Assay [3] has as its target Voltage-gated inwardly rectifying potassium channel KCNH2 (Homo sapiens) (UniProt Q12809). Briefly: NVS_IC_hKhERGCh: NovaScreen (NVS) Ion Channel Assay for human Potassium Channel ERG (KhERGCh) (AID 2283333). The essentials:
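Cell-free radioligand competition binding on hERG protein extracted from CHO cells, read by filter-based scintillation counting 0.75 h after dosing. Primary screen at 25 uM in duplicate, actives followed in concentration series. Signal loss fitted versus DMSO.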

Assay [4] concerns the target Glutamate receptor ionotropic, kainate 1 (Rattus norvegicus) (UniProt P22756). As to the kind of experiment: NVS_IC_rKAR: NovaScreen (NVS) Ion Channel Assay for rat Kainic Acid Receptors (KAR) (AID 2283334; active means hit-call score of the fitted dose curve at least 0.9, where 1 is the maximum; inactive means score below 0.9). The essentials: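 Radioligand displacement binding using rat forebrain membranes, 1 h incubation, filter-based scintillation counting. Screened in duplicate at 25 uM, with actives retested in concentration-response up to 50 uM; fitted against DMSO.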

Assay [5] has as its target rat Glutamate, AMPA Site (AMPA), Gria1 (gene 50592) (UniProt P19490). Briefly: NVS_LGIC_rAMPA: NovaScreen (NVS) Ligand-Gated Ion Channel Assay for rat Glutamate, AMPA Site (AMPA) (AID 2283324). The essentials:
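Rat forebrain membranes; radioligand binding read 1 h after dosing by filtration and scintillation counting. Duplicate single-point screen at 25 uM, then concentration-response to 50 uM for threshold hits (e.g. 30% inhibition); loss of signal vs DMSO.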

Assay [6] has as its target human Serotonin, 5-Hydroxytryptamine Receptor 3 (5HT3), HTR3A (gene 3359) (UniProt P46098). Briefly: NVS_LGIC_h5HT3: NovaScreen (NVS) Ligand-Gated Ion Channel Assay for human Serotonin, 5-Hydroxytryptamine Receptor 3 (5HT3) (AID 2283325). The method in brief: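 Radioligand displacement binding to human 5-HT3 from HEK293 membranes, read by filter-based scintillation counting after 1 h. Screen at 25 uM in duplicate; chemicals passing threshold were retested in concentration-response up to 50 uM.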

Assay [7] deals with rat Gamma-Aminobutyric Acid Type A Receptor, Non-Selective (GABAR-NonSelective), Gabra1 (gene 29705) (UniProt P62813). As to the kind of experiment: NVS_LGIC_rGABAR_NonSelective: NovaScreen (NVS) Ligand-Gated Ion Channel Assay for rat Gamma-Aminobutyric Acid Type A Receptor, Non-Selective (GABAR-NonSelective) (AID 2283326). The method in brief:
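Radioligand displacement on rat whole-brain extract, 1 h, filter scintillation readout; signal loss fitted versus DMSO. Primary screen in duplicate at 25 uM; hits (e.g. ≥30% inhibition) retested in concentration-response up to 50 uM.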

Assay [8] addresses human Androgen Receptor (AR), AR (gene 367) (UniProt P10275). Briefly: NVS_NR_hAR: NovaScreen (NVS) Nuclear Receptor Binding Assay for human Androgen Receptor (AR) (AID 2283332). Here is the method:
NVS_NR_hAR is a biochemical, single-readout assay that uses extracted gene-proteins from LnCAP in a cell-free assay. Measurements were taken 20 hours after chemical dosing in a 96-well plate.NVS_NR_hAR is one of one assay component(s) measured or calculated from the NVS_NR_hAR assay. It is designed to make measurements of radioligand binding, a form of binding reporter, as detected with scintillation counting signals by Lysate-based radiodetection technology.Data from the assay component NVS_NR_hAR was analyzed into 1 assay endpoint. This assay endpoint, NVS_NR_hAR, was analyzed in the positive analysis fitting direction relative to DMSO as the negative control and baseline of activity. […] Furthermore, this assay endpoint can be referred to as a primary readout, because the performed assay has only produced 1 assay endpoint. […]
Binding assays used specific radioligands (tritiated, iodinated) with non-radioactive competitive displacement ligands in agonist or antagonist protocols (as indicated) and various reference compounds and inhibitors to titrate specific binding to receptors and transporters. Most enzyme assays (CYPs, kinases, phosphatases, proteases, HDACs) used recombinant protein and specific substrates (fluorescence mostly, some colorimetric and radioactive) and inhibitors, followed by a biochemical separation of substrate and product. […]

Assay [9] deals with rat Glutamate, NMDA Agonist Site (GluNMDA), Grin1 (gene 24408) (UniProt P35439). As to the kind of experiment: NVS_LGIC_rGluNMDA_Agonist: NovaScreen (NVS) Ligand-Gated Ion Channel Assay for rat Glutamate, NMDA Agonist Site (GluNMDA) (AID 2283327). The method in brief: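 Rat forebrain membranes, radioligand binding in the agonist-site protocol; 1 h after dosing; filter-based scintillation counting. Single-concentration duplicate screen at 25 uM, then concentration-response up to 50 uM for actives; gain-of-signal vs DMSO.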

In assay [10] the target is human Constitutive Androstane Receptor (CAR), NR1I3 (gene 9970) (UniProt Q14994). As to the kind of experiment: NVS_NR_hCAR_Agonist: NovaScreen (NVS) Nuclear Receptor Binding Assay for human Constitutive Androstane Receptor Agonism (CAR) (AID 2283328). The essentials: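 Cell-free TR-FRET binding readout with extracted human CAR protein, read 1 h after dosing. Gain of signal fitted against DMSO baseline. Single-concentration duplicates at 25 uM, then concentration-response up to 50 uM for actives.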
Sequence of human Constitutive Androstane Receptor (CAR), NR1I3 (gene 9970) (Q14994 whole entry, looked up): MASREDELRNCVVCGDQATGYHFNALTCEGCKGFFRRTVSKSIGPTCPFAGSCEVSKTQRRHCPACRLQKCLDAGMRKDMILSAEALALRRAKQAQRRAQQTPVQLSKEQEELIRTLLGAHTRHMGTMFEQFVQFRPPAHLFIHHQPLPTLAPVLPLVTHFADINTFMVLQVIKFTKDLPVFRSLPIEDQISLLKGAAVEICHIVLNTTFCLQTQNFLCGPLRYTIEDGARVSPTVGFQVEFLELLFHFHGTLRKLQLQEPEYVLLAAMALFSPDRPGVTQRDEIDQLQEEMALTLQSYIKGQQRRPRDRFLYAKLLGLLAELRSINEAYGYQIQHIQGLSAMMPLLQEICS

Where “and” joins values, the source holds several entries; their conditions need not be identical. Equal entries are not always repeated. Inconclusive results are not listed. More than one record can exist for a structure, and the calls need not agree. Calls of active or inactive are those of the source. How the source made its calls, unless noted: active means hit-call score of the fitted dose curve at least 0.9, where 1 is the maximum; inconclusive means response in the unintended direction; inactive means score below 0.9.

Sequence of Glutamate receptor ionotropic, kainate 1 (Rattus norvegicus) (P22756 whole entry, looked up): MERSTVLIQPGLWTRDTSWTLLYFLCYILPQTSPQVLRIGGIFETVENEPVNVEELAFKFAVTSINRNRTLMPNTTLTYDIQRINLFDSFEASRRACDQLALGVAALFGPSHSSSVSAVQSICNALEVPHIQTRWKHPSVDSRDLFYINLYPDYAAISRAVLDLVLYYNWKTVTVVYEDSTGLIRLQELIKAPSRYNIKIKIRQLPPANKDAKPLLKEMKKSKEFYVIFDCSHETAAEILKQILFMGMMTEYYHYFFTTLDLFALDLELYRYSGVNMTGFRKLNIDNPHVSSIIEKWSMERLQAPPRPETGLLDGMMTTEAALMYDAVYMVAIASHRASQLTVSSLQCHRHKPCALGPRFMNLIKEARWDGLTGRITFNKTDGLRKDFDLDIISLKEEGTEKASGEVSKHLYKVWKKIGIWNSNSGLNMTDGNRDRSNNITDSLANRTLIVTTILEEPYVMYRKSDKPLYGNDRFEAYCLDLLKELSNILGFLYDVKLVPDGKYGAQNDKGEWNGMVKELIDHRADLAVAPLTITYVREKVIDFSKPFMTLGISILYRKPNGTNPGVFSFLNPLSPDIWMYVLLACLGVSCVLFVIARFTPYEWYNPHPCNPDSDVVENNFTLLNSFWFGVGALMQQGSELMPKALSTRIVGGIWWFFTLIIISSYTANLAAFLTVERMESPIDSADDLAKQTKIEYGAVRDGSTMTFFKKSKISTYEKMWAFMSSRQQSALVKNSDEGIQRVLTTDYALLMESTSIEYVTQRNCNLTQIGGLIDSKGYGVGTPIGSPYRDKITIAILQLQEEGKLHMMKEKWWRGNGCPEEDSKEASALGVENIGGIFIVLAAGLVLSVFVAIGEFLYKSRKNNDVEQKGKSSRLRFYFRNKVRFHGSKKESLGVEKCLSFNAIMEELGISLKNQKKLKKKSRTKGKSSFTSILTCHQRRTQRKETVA
Sequence of rat Glutamate, AMPA Site (AMPA), Gria1 (gene 50592) (P19490 whole entry, looked up): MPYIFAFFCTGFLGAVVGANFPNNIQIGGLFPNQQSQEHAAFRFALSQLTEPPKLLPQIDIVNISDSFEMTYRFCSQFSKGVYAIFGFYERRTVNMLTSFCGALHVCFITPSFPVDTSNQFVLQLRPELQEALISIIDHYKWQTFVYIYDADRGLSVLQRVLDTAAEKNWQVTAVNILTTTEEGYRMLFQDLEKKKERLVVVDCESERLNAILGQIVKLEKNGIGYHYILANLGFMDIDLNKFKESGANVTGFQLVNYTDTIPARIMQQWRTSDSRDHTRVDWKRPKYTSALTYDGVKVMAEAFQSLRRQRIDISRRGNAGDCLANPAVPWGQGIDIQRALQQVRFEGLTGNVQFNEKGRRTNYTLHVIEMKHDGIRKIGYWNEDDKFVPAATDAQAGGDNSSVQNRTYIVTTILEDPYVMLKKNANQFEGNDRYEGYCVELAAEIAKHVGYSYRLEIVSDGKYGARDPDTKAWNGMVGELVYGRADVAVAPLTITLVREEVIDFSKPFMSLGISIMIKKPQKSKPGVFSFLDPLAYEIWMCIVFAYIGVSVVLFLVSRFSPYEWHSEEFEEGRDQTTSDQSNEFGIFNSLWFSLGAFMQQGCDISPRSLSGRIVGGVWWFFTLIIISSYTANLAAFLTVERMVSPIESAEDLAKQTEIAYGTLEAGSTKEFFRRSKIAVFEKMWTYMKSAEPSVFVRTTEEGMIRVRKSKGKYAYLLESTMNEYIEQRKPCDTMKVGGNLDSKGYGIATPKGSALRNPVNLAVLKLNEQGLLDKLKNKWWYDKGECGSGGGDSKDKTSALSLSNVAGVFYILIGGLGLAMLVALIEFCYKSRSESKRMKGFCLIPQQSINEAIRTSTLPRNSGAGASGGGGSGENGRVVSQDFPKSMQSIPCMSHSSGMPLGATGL
Sequence of human Serotonin, 5-Hydroxytryptamine Receptor 3 (5HT3), HTR3A (gene 3359) (P46098 whole entry, looked up): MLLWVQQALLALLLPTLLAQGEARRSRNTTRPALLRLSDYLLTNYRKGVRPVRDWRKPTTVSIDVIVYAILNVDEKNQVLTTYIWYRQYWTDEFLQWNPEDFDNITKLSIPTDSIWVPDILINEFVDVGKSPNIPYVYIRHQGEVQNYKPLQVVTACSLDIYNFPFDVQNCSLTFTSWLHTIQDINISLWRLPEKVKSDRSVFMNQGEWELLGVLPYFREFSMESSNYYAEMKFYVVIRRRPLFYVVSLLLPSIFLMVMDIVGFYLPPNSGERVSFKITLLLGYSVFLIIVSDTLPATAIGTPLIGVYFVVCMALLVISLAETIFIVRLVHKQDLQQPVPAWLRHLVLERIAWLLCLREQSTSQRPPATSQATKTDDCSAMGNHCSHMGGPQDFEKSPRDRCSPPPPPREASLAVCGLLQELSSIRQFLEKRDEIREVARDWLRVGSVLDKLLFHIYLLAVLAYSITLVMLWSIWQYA
Sequence of human Peripheral-type Benzodiazepine Receptor (PBR), TSPO (gene 706) (P30536 whole entry, looked up): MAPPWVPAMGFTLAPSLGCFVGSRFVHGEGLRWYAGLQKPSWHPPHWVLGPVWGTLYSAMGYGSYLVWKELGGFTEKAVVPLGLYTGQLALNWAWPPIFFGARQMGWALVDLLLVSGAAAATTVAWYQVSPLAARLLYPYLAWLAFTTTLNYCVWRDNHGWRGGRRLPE
Sequence of Voltage-gated inwardly rectifying potassium channel KCNH2 (Homo sapiens) (Q12809 whole entry, looked up): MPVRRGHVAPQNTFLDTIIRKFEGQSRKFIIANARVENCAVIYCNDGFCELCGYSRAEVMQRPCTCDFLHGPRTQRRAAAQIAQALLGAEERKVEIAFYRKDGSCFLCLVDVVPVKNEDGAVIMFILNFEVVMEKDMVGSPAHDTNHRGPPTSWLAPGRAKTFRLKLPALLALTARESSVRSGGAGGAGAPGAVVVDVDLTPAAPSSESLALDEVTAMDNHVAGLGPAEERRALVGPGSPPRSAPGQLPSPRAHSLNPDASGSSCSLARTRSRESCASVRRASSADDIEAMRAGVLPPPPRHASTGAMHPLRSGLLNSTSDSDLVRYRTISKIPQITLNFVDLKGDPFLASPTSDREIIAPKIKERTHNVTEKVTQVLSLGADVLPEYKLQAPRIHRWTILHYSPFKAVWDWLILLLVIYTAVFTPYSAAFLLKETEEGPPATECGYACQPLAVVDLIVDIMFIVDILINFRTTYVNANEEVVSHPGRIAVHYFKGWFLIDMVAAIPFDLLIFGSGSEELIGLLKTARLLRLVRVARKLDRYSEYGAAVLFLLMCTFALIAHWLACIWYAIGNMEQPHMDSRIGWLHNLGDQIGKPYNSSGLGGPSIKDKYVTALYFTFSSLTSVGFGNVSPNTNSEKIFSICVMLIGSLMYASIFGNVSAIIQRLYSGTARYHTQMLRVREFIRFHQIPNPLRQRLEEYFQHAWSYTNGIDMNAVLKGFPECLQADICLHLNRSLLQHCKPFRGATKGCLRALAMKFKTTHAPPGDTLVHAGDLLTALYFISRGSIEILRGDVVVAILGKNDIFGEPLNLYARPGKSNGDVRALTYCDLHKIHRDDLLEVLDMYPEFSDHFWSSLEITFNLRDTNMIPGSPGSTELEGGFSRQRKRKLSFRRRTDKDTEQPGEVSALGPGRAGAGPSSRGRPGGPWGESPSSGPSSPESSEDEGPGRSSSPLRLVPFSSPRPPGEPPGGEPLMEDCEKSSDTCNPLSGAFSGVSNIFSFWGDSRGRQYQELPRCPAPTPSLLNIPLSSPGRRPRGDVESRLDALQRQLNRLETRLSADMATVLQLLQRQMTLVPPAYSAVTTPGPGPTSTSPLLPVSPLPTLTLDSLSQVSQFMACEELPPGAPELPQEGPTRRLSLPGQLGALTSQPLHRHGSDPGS
Sequence of rat Gamma-Aminobutyric Acid Type A Receptor, Non-Selective (GABAR-NonSelective), Gabra1 (gene 29705) (P62813 whole entry, looked up): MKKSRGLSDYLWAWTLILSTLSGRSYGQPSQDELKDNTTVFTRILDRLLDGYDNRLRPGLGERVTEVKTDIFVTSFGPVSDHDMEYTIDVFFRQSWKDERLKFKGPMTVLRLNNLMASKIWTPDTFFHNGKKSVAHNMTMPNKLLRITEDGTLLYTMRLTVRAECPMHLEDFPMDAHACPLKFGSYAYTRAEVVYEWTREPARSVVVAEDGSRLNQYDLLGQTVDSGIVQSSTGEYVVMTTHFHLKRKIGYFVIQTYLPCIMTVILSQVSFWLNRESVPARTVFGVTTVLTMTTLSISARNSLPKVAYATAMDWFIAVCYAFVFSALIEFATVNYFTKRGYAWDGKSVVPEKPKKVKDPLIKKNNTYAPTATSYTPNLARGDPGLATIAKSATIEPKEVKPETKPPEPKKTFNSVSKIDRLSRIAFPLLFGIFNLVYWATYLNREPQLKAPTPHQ
Sequence of rat Thyrotropin Releasing Hormone Receptor (TRH), Trhr (gene 25570) (Q01717 whole entry, looked up): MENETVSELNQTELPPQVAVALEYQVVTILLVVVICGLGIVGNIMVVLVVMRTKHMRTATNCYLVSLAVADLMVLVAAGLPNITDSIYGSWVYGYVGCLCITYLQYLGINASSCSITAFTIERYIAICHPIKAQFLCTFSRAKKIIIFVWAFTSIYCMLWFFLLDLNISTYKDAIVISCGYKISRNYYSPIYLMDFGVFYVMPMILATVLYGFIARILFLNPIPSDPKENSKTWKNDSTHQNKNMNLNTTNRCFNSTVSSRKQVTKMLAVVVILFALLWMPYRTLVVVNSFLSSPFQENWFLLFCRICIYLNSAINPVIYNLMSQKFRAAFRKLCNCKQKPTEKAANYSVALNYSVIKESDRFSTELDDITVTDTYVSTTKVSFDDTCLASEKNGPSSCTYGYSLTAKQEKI

Take `O=C1c2ccccc2C(=O)N1CCc1noc(-c2ccc(CN3CCCCCC3)s2)n1`: the result in assay [1] was inactive.

For the compound `Cc1ccc2oc(CN(Cc3ccccc3)C(=O)Nc3c(F)cc(F)cc3F)c(-c3ccc(Cl)cc3)c2c1`, the AC50 in assay [2] was 2.6 µM (active). Consider `CCCCCCCCN(C)CCCCCCCC`, for which the result in [3] and in assay [4] was inactive. For the compound `CCCC(=O)OCCC(C)C`, the compound was called inactive in assay [4]. Take `CCCCOC(=O)CC(CC(=O)OCCCC)(OC(C)=O)C(=O)OCCCC`: the outcome in assay [2] was inactive. Turning to `CC/C(=C(/CC)c1ccc(O)cc1)c1ccc(O)cc1`, the compound was classed as inactive in assay [5] and in assay [2]. Further, the AC50 in assay [2] was 202 nM (active) and 13.5 µM (active). As to `CCOC(=O)O[C@H](C)OC(=O)c1ccc2c(c1)cc(C(=O)NC1CCN(C(C)C)CC1)n2Cc1cc(-c2ccc(Cl)s2)on1`, in [6], the compound was called inactive. For the same compound, the concentration at half-maximal activity (AC50) in assay [3] was 0.925 µM (active). Turning to `Clc1cc(Cl)c2c(c1)N=C1CCCCCN1C2`, the AC50 in [6] was 12.5 µM (active).

Consider `OC12N=C(c3ccccc3)SC1Cc1cc(Cl)ccc12` (centres undefined), for which, in assay [7], the AC50 was 2.62 µM (active). The compound was classed as inactive in [2]. On to `O=c1c(-c2ccc(O)cc2)coc2cc(O)cc(O)c12`, for which the AC50 in assay [2] was 8.19 µM (active). For the same compound, the outcome in [8] was inactive. Take `O=c1[nH]sc2ccccc12`: the outcome in [5] and in assay [4] was inactive. For `CC[C@H](NC(=O)c1cc(F)ccc1NS(=O)(=O)c1cccc2cccnc12)c1ccccc1`, in assay [2], the AC50 is 0.246 µM (active). As for `CCN(Cc1cccnc1)C(=O)c1cccc(Cl)c1[C@]1(C)C(=O)N(Cc2ccc(OC)cc2OC)c2ccc(Cl)cc21`, the AC50 was 16.8 µM (active) in assay [7] and 1.07 µM (active) in assay [2].

Take `CN(C)C(=O)C1(N2CCCCC2)CCN(CC[C@@]2(c3ccc(Cl)c(Cl)c3)CN(C(=O)c3ccccc3)CCO2)CC1`: the half-maximal activity concentration (AC50) in [5] is 4.68 µM (active); in assay [7] it was 2 µM (active); in [9], 29.3 µM (active); in assay [3] it was 8.74 µM (active). For the compound `Oc1ccc2ccccc2c1`, in assay [2], the outcome was inactive. On the same count and under the same terms, then `CC[C@@H]1C[C@H](N(Cc2cc(C(F)(F)F)cc(C(F)(F)F)c2)C(C)=O)c2cc(C(F)(F)F)ccc2N1C(=O)OC(C)C`, with “inactive”.

On to `O=C1O[C@H]([C@@H](O)CO)C(O)=C1O`, for which the call in assay [9] was inactive. In the case of `COc1ccc2cc(S(=O)(=O)N[C@H](CC(=O)N[C@H](Cc3ccc(CN4[C@H](C)CCC[C@@H]4C)cc3)C(=O)N(C)C(C)C)c3ccc4c(c3)OCO4)ccc2c1`, the half-maximal activity concentration (AC50) in assay [7] was 11.2 µM (active); in assay [3], 1.21 µM (active). For `CCN(CC)C(=O)c1cc(S(=O)(=O)Cc2ccccc2)c(N2CCC(c3ccccc3)CC2)cc1N(CC)CCN(C)C`, the AC50 in assay [2] was 3.31 µM (active); in assay [3], 6.17 µM (active).

On to `CCCCOC(=O)c1ccc(O)cc1`, for which the call in assay [5] and in assay [10] was inactive. The concentration at half-maximal activity (AC50) in [2] is 19.6 µM (active) and 25 µM (active). Consider `CCCCCCCCOC(=O)c1cc(O)c(O)c(O)c1`, for which the half-maximal activity concentration (AC50) in assay [2] was 0.439 µM (active). As for `CCCCCCCCCC(=O)O`, the compound was classed as inactive in assay [5]. Consider `O=C(O)Cn1c(=O)n(Cc2ccc(Br)cc2F)c(=O)c2ccc(Cl)cc21`, for which the call in [9] and in assay [2] was inactive. Regarding `COc1cccc([C@H](O)C2CCN(CCc3ccc(F)cc3)CC2)c1OC`, the outcome in assay [6] was inactive. Take `Cc1cc2c(cc1C(F)(F)F)N(C(=O)Nc1ccc(Oc3cccnc3C)nc1)CC2`: in assay [7], the AC50 was 8.52 µM (active). Consider `Cc1c2ccccc2c(C)c2c1ccc1ccccc12`, for which, in assay [10], the call was inactive. Also, the AC50 in assay [2] is 14.6 µM (active).

Consider `O=C1CCC(C2CCCCC2)CC1`, for which the outcome in assay [1] was inactive.
